Max inhibition of viability %, active compounds read high data for eleven compounds are collected here from PubChem BioAssay AID743356 (Broad Institute, 2014).

Values without a mark were called inactive.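 Rule for the calls: active = compounds that cut cell viability with a fitted half-maximal dose no more than twice the top valid dose; inconclusive = flat curve inhibiting 30 to 70%, or a poor fit; inactive = the rest, including any rise in viability.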

A short description of the assay: A549 cell cytotoxicity, dose response, cytotoxicity control, luminescence, dry powder, set 10 (AID 743356). Particulars: CellTiter-Glo ATP luminescence, 72 h; at 26 µM unless noted. On the technique in general: In ATP-based viability assays light output follows the ATP content of the culture.
Turning to `CN1c2ccc(-c3cccc(F)c3)cc2[C@H]2[C@H](CCN2C(=O)Cc2cccnc2)[C@H]1CO`, the max inhibition of viability %, active compounds read high is -2.44%.
On to `COc1cccc(NC(=O)N2CC[C@@H]3[C@@H](CO)N(C)c4ccc(-c5cccc(F)c5)cc4[C@@H]32)c1`, for which the max inhibition of viability %, active compounds read high was -9.56%.
Next, `COC(=O)c1ccc(N2CCN(C(=O)c3ccc4c(c3)OCO4)CC2)cc1`: 15.6% [at 0.1 µM]; `CC(C)NC(=O)N1CC[C@@H]2[C@@H](CO)N(C)c3ccc(-c4cccc(F)c4)cc3[C@@H]21`: 14.2% [setting not given]; `CN1c2ccc(-c3ccc(F)cc3)cc2[C@H]2[C@H](CCN2C(=O)Cc2cccnc2)[C@H]1CO`: 13.9% [at 0.0007 µM].
As to `CC(=O)c1ccc(N2CCN(C(=O)c3ccc4c(c3)OCO4)CC2)cc1`, the max inhibition of viability %, active compounds read high is 20.5% [at 0.8 µM].
Next, `CN1c2ccc(-c3ccc(F)cc3)cc2[C@H]2[C@H](CCN2C(=O)Nc2ccc(F)cc2)[C@H]1CO`: 18.3% [at 0.05 µM].
Take `CC(=O)c1ccc(N2CCN(C(=O)c3ccccc3F)CC2)cc1`: the max inhibition of viability %, active compounds read high is 10.7% [at 0.012 µM].
Next, `CN1c2ccc(-c3cccc(F)c3)cc2[C@H]2[C@H](CCN2C(=O)CCCCCCN)[C@H]1CO`: 15.1% [at 0.0004 µM].
Next, `CN1c2ccc(-c3cccc(F)c3)cc2[C@H]2[C@H](CCN2C(=O)c2ccc3c(c2)OCO3)[C@@H]1CO`: -9.58%; `CN1c2ccc(-c3cccc(F)c3)cc2[C@H]2[C@H](CCN2C(=O)Cc2ccccc2)[C@H]1CO`: -6.91% [at 23.5 µM].
